PubChem BioAssay AID1159524 (National Center for Advancing Translational Sciences (NCATS), 2015)
Hit rate of the full screen: of about 410,000 compounds, about 5,100 (1.2%) were called active. Inconclusive results (about 8%) are left out. The list comes from a sample in which actives are over-represented; it also holds similar structures and randomly drawn compounds. Values without a mark were called inactive. Calls follow the shape of the full dose curve; tested in HEK293T cells.

assay: High Throughput Screening for Foot and Mouth Disease Virus Antivirals; conditions: FMDV antiviral cell-based qHTS; series mostly up to 57.9 µM; activity change, negative = inhibition: at the top concentration; also: read-out not given here; nearly all actives have a fitted effect of over 45% in size
% is scaled to controls: 0 for no effect and ±100 for the full control effect; potency is read from the fitted curve at half-maximal effect.

Going from `CCN1CCc2nc3sc(C(=O)Nc4ccccc4OC(F)(F)F)c(N)c3cc2C1` to `CCOc1ccc(C(=O)Nc2ccc3nc4c(c(Nc5ccccc5OC)c3c2)CCCC4)cc1`, the “activity change, negative = inhibition” value falls from -10.2% to -26%.

First: CC1OC(OCC2OC(Oc3c(-c4ccc(O)c(O)c4)oc4cc(O)cc(O)c4c3=O)C(O)C(O)C2O)[C@@H](O)C(O)C1O (stereo partly drawn)
Second: Oc1ccc2c(c1)OCC1c3cc4c(cc3OC21)OCO4 (stereo not drawn)
The “activity change, negative = inhibition” value of the first is lower: 3.27% for the first, 20.9% for the second.

Going from `Cc1noc(C)c1-c1nc(Nc2ccccc2)c2ccccc2n1` to `Cc1ccccc1-c1nc(N(C)Cc2ccco2)c2ccccc2n1`, the “activity change, negative = inhibition” value falls from -12.9% to -21.3%.

Compared with `O=C(c1cccc(Cn2cccn2)c1)N1CCOc2c(cc(-c3csc4ccccc34)cc2OC2CCOC2)C1` (stereo not drawn), `COc1cc(-c2cccnc2)cc2c1OCCN(C(=O)Cc1csc(C)n1)C2` is higher in “activity change, negative = inhibition” value: -19% for the first, 0.56% for the second.

Going from `CC1(C)OC2CC3C4CCC5=CC(=O)CCC5(C)C4(F)C(O)CC3(C)[C@]2(C(=O)CCl)O1` (stereo partly drawn) to `CC(=O)OCC(=O)[C@@]1(O)CCC2C3CCC4=CC(=O)CC[C@@]4(C)[C@]3(F)C(O)C[C@]21C` (stereo partly drawn), the “activity change, negative = inhibition” value rises from 28.9% to 46.7%.

Going from `Cc1ccnc(NS(=O)(=O)c2ccc(NC(=O)c3ccc(S(=O)(=O)N4CCOCC4)cc3)cc2)n1` to `Cc1ccc(S(=O)(=O)N2CCOCC2)cc1NC(=O)c1ccncc1`, the “activity change, negative = inhibition” value falls from -8.56% to -18.2%.

Going from `CCS(=O)(=O)Nc1cc(C(=O)N2C[C@@H](C)O[C@@H](C)C2)c2c(c1)nc(-c1ccccc1)n2C` to `Cc1ccccc1-c1nc(CS(=O)(=O)CC(=O)Nc2cc(Cl)cc(Cl)c2)c(C)o1`, the “activity change, negative = inhibition” value falls from -0.997% to -29.4%.

First: Cc1ccc2cccc(NC(=O)c3ccc(OC(C)C)cc3)c2n1
Second: CCCCOc1ccc(C(=O)Nc2cccc(-c3nc4ccccc4o3)c2C)cc1
The “activity change, negative = inhibition” value of the first is higher: 10% for the first, -21.3% for the second.

Going from `Cc1ccc(CC(=O)Nc2cccc(C#N)c2)cc1` to `Cc1ccc(C)c(OCCC(=O)Nc2cccc(S(=O)(=O)N3CCCC3)c2)c1`, the “activity change, negative = inhibition” value rises from -5.57% to 13%.

Going from `CC(C)(C)NC(=O)COC(=O)c1cc(Cl)ccc1[N+](=O)[O-]` to `O=C(COC(=O)c1n[nH]c2ccccc12)Nc1ccccc1Br`, the “activity change, negative = inhibition” value rises from -5.35% to 54.3%.

Going from `CCOCCn1ccc2c(OCC(=O)NCc3ccc(C)cc3)cccc2c1=O` to `COc1ccc(Cn2ccnc2SCC(=O)NCc2ccco2)cc1`, the “activity change, negative = inhibition” value rises from -9.21% to 11.3%.

Going from `COc1ccccc1CNc1ncnc2ccc(-c3c(C)noc3C)cc12` to `Cc1noc(C)c1-c1cc(NCc2cccnc2)ncn1`, the “activity change, negative = inhibition” value falls from 7.35% to 5.27%.

Compared with `Cc1ccc2oc(=O)c3cnn(CC(=O)N4CCN(c5cccc(Cl)c5)CC4)c3c2c1`, `Cc1c(C(=O)Nc2cccc(Cl)c2)oc2ccc(S(=O)(=O)N3CCOCC3)cc12` is higher in “activity change, negative = inhibition” value: -24.6% for the first, -6.84% for the second.

First: Cn1c(SCC(=O)N2CCCc3ccccc32)ncc(C(=O)Nc2ccc(F)cc2)c1=O
Second: COc1ccccc1Cc1nc2ccccc2nc1SCC(=O)N1CCCc2ccccc21
The “activity change, negative = inhibition” value of the first is higher: -9.61% for the first, -15.7% for the second.

Compared with `COc1cccc(Cn2c(=O)cnc3cncnc32)c1`, `COc1ccc(-c2nc3cnc(OC)nc3n(Cc3ccc(F)cc3)c2=O)cc1` is higher in “activity change, negative = inhibition” value: -1.66% for the first, 3.53% for the second.

Going from `O=C(c1ccco1)N1CCC2(CC1)CCN(c1ncccn1)CC2` to `CC(=O)N1CCC2(CCCN(Cc3ccc(C#N)cc3)C2)CC1`, the “activity change, negative = inhibition” value rises from -28.1% to 1.78%.

Going from `Cc1c(S(=O)(=O)O)oc2c1C(=O)C(=O)c1c-2ccc2c1CCCC2(C)C` to `CC(=O)c1c(C)[nH]c(C(=O)Nc2cc(S(=O)(=O)N(C)C)ccc2C)c1C`, the “activity change, negative = inhibition” value falls from -6.27% to -11.7%.

First: COc1ccc(C(=O)N2CCC[C@@]3(CCN(C(=O)NC(C)C)C3)C2)cc1
Second: CC(C)NC(=O)N1CC[C@@]2(CCCN(C(=O)c3cccc(F)c3)C2)C1
The “activity change, negative = inhibition” value of the first is lower: 1.76% for the first, 3.04% for the second.

Compared with `COc1cc(=O)n2c(c1C(=O)N(C)Cc1nccs1)CCN(Cc1ccc(Cl)cc1)CC2`, `Cc1cccnc1C(NC(=O)C1CCN(Cc2ccc(Cl)c(Cl)c2)CC1)c1ccc(Cl)cc1` (stereo not drawn) is lower in “activity change, negative = inhibition” value: -7.17% for the first, -27.1% for the second.

First: CCc1cc2c(SCC(=O)Nc3ncc(Cl)c(C)c3Cl)ncnc2s1
Second: Cc1ccc2cc(CCNC(=O)c3c(-c4ccccc4Cl)noc3C)c(=O)[nH]c2c1
The “activity change, negative = inhibition” value of the first is higher: -10.6% for the first, -12.7% for the second.

First: Clc1cc(NC2CCCCC2)ncn1
Second: O=S(=O)(c1ccc(Br)cc1)c1nnn2c1nc(NC1CCCCCC1)c1sccc12
The “activity change, negative = inhibition” value of the first is higher: -9.43% for the first, -22.8% for the second.

First: CC(=O)OC1CCC2(O)CC1(C)CCC1C2CC1(C)C (stereo not drawn)
Second: C[C@@]12CCC3C(CC[C@@H]4CC(O)CC[C@@]34C)C1CCC2O (stereo partly drawn)
The “activity change, negative = inhibition” value of the first is higher: 1.53% for the first, -0.759% for the second.

First: Cc1cccc(NC(=O)N2CCC(CN3CCc4ccccc4C3)CC2)c1C
Second: CC(=O)Nc1ccc(S(=O)(=O)N2CCN(c3ccccc3)CC2)cc1
The “activity change, negative = inhibition” value of the first is higher: -1.24% for the first, -23.6% for the second.

First: COc1ccc(-c2ccc(OC(=O)NC3CCS(=O)(=O)C3)cc2)cc1 (stereo not drawn)
Second: Cc1ccc(C(=O)N/C(=C\c2ccco2)C(=O)NC2CCS(=O)(=O)C2)cc1 (stereo not drawn)
The “activity change, negative = inhibition” value of the first is higher: 0% for the first, -14.2% for the second.

Compared with `O=C(CCc1ccccc1F)N1CCN(c2ccccc2)CC1`, `CCN1CCN(C(=O)CCN2C(=O)c3ccccc3C2=O)CC1` is higher in “activity change, negative = inhibition” value: -8.27% for the first, -0.0403% for the second.

First: CCNc1ncc2nc(CCc3ccccc3)c(=O)n(-c3ccc(OC)cc3)c2n1
Second: CCOc1ccc(NC(=O)c2cn(C3CCCCC3)c(=O)c3c2c2ccccc2n3C)cc1
The “activity change, negative = inhibition” value of the first is higher: -10.2% for the first, -11.9% for the second.

First: O=C(c1csnn1)N1CCC[C@@]2(CCN(Cc3nccs3)C2)C1
Second: CC1CCN(C(=O)Cn2c(=O)n(-c3ccc(Cl)cc3)c(=O)c3c4c(sc32)CCC4)CC1
The “activity change, negative = inhibition” value of the first is higher: -13% for the first, -13.5% for the second.

Going from `CCc1cccc(C)c1Nc1c(-c2ccc(N(C)C)cc2)nc2ncccn12` to `COc1ccc2[nH]cc(CCNc3ncnc4ccc(-c5ccc(C(=O)N(C)C)cc5)cc34)c2c1`, the “activity change, negative = inhibition” value rises from -23.4% to 13.8%.

Going from `CCCCn1c(=O)c2oc3ccccc3c2n(CC(=O)Nc2ccccc2OC)c1=O` to `COc1ccc(CCNC(=O)CCn2c(=O)c3ccccc3n(CC(=O)NCC3CCCO3)c2=O)cc1OC` (stereo not drawn), the “activity change, negative = inhibition” value falls from 12.7% to 5.3%.

Compared with `CCCOc1cccc(C(=O)Nc2cccc(NC(=O)c3ccc(C(C)(C)C)cc3)c2)c1`, `CCCCn1c(N)c(N(CCOC)C(=O)c2cccc(S(=O)(=O)N(C)c3ccccc3)c2)c(=O)[nH]c1=O` is lower in “activity change, negative = inhibition” value: 27.4% for the first, -10.4% for the second.

First: CC(C)CCOc1ccc(C(=O)C[N+]2(C)CCOCC2)cc1
Second: COc1ccc(CCNC(=O)COC(=O)C2CCCCC2)cc1
The “activity change, negative = inhibition” value of the first is higher: -1.69% for the first, -8.93% for the second.

First: Cc1ccc(C(NC(=O)C2CCN(CCOc3ccc(Cl)cc3Cl)CC2)c2ccccn2)cc1 (stereo not drawn)
Second: COc1ccccc1-c1ccnc(-n2ncc(C(=O)NCCCN3CCOCC3)c2C)n1
The “activity change, negative = inhibition” value of the first is higher: -14.3% for the first, -20.6% for the second.

Compared with `COc1ccc(-c2nn3c(=O)cc(CN4CCN(C(=O)c5ccc(OC)c(OC)c5)CC4)nc3s2)cc1`, `Cc1onc(-c2c(F)cccc2Cl)c1C(=O)Nc1cccc(S(=O)(=O)N2CCCCC2)c1` is lower in “activity change, negative = inhibition” value: -9.2% for the first, -23.2% for the second.

Going from `CC(C)C1=CC2=CC[C@@H]3[C@](C)(CO)CCC[C@]3(C)C2CC1` (stereo partly drawn) to `COC1=C[C@]23CCCN2CCc2cc4c(cc2[C@@H]3[C@@H]1O)OCO4`, the “activity change, negative = inhibition” value falls from -11% to -12.3%.

Compared with `CCN(Cc1ccncc1)C(=O)[C@@H](CO)c1ccccc1`, `FC(F)(F)c1ccccc1-c1cc(NCc2ccccc2)ncn1` is lower in “activity change, negative = inhibition” value: -3.49% for the first, -9% for the second.

First: CC1Cc2cc(S(=O)(=O)CCC(=O)Nc3ccc(F)c(Cl)c3)ccc2N1C(=O)C1CC1 (stereo not drawn)
Second: CN(C)S(=O)(=O)c1ccc(NC(=O)COC(=O)Cn2[nH]c(=O)c3ccccc3c2=O)cc1
The “activity change, negative = inhibition” value of the first is lower: -26.6% for the first, -2.54% for the second.

First: O=C(COC(=O)CNC(=O)C1CCCCC1)NCc1ccccc1
Second: Cc1nn(CC(=O)NCC2CCCO2)c(=O)c2cc3ccccc3n12 (stereo not drawn)
The “activity change, negative = inhibition” value of the first is higher: 2.61% for the first, 2.47% for the second.

Compared with `Nc1ncn(C2OC(CO)C(O)C2O)c(=O)n1` (stereo not drawn), `CCOC(=O)c1c(C(C#N)C#N)cc(C)nc1C` is higher in “activity change, negative = inhibition” value: -3.39% for the first, 18.2% for the second.

In the case of `CCCCSc1[nH]c(=O)c(C(=O)OCC)cc1C#N`, the “activity change, negative = inhibition” value is reported as 5.15%.

With `Cc1ccc(Nc2c3c(nc4ccccc24)CCC3)cc1` the Potency was 17.8 µM (active).
In the case of `COc1ccc(C(=O)Nc2nc(-c3ccc(S(=O)(=O)N4CCOCC4)cc3)cs2)cc1`, the Potency is reported as 7.94 µM (active).
With `N#Cc1cccc(NC(=O)COC(=O)c2ccccc2C(=O)c2ccc(Cl)c([N+](=O)[O-])c2)c1` the Potency was 28.2 µM (active).
In the case of `Cn1c(SCC(=O)N2CCCc3ccccc32)nc2ccccc2c1=O`, the Potency is reported as 12.6 µM (active).
For `CCc1cc2c(NC3CCCC3)ncnc2s1`, the Potency was 25.1 µM (active).
With `Cc1cc(C)cc(Oc2nc3c(C)cccn3c(=O)c2/C=C(\C#N)C(=O)NC2CCS(=O)(=O)C2)c1` (stereo not drawn) the Potency was 22.4 µM (active).
For `C=CCN1CCN(C(=O)CCCc2ccccc2)CC1`, the Potency was 14.1 µM (active).
In the case of `CC(=O)Nc1ccc(S(=O)(=O)N2CCN(CCCOc3cc(C)ccc3C)CC2)cc1`, the Potency is reported as 31.6 µM (active).
For `CCCOc1ccc(C(=O)C(CCC(CNCC)C(=O)c2ccc(OCCC)cc2)CNCC)cc1` (stereo not drawn), the Potency was 28.2 µM (active).
For `O=C(NC(c1ccc(-c2ccccc2)cc1)c1cnccn1)C1CCN(CCOc2ccc(Cl)cc2Cl)CC1` (stereo not drawn), the Potency was 35.5 µM (active).
With `O=C(OC12CC3CC(CC(C3)C1)C2)c1ccc(NCc2cc(O)ccc2O)cc1` the Potency was 12.6 µM (active).
For `CN(C)S(=O)(=O)c1ccc(NC(=O)COC(=O)c2n[nH]c3ccccc23)cc1`, the Potency was 22.4 µM (active).
With `CCN1CCC(O)(/C=C/c2ccc(C)cc2)C(C(=O)/C=C/c2ccc(C)cc2)C1` (stereo not drawn) the Potency was 28.2 µM (active).
In the case of `Cc1ccc(CNC(=O)COC(=O)C2CCC2)cc1`, the Potency is reported as 31.6 µM (active).
With `CCN1C(=O)C(=Cc2c(C)n(CC(=O)NCC3CCCO3)c3ccccc23)C(=O)N(CC)C1=S` (stereo not drawn) the Potency was 25.1 µM (active).
In the case of `c1ccc2c(c1)C(=NC1CCCCC1)NC2=NC1CCCCC1`, the Potency is reported as 15.8 µM (active).
In the case of `CC(=O)c1c(C)[nH]c(C(=O)COC(=O)c2cccc(S(=O)(=O)N(C)c3ccccc3)c2)c1C`, the Potency is reported as 11.2 µM (active).
In the case of `CC(=O)Nc1cccc(/C(C)=N/NC(=O)c2c(-c3ccccc3Cl)noc2C)c1`, the Potency is reported as 25.1 µM (active).
For `CCOC(=O)c1cc(C)nc(S(C)(=O)=O)c1C#N`, the Potency was 35.5 µM (active).

With `CCCCCCCC/C=C\CCCCCCCC(=O)OC[C@H](CO)OC(C)=O` the activity change, negative = inhibition was -19.7% [at 6.7 µM].

`CCCCC/C=C\CC1OC1CCCCCCCC(=O)O` (stereo not drawn) gave an activity change, negative = inhibition of -2.3% [at 0.463 µM].
